Source: PubChem
M1 ag: human M1 muscarinic receptor agonists, primary screen, Fluo-8 calcium fluorescence, CHO-K1 cells, HTS | Muscarinic acetylcholine receptor M1 (Homo sapiens), P11229 | CHO-K1 hM1, agonist mode; 0% DMSO, 100% acetylcholine EC100 | activation, % at 3 µM | 360,000 compounds, 0.33% hits | AID 588814, 2011;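 active = activation above the run's mean compound activation plus 3 SD, cut at about 16% in these data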;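 also: peak over basal fluorescence ratio within a 140 s kinetic read after compound addition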
Target sequence (P11229 whole entry, looked up): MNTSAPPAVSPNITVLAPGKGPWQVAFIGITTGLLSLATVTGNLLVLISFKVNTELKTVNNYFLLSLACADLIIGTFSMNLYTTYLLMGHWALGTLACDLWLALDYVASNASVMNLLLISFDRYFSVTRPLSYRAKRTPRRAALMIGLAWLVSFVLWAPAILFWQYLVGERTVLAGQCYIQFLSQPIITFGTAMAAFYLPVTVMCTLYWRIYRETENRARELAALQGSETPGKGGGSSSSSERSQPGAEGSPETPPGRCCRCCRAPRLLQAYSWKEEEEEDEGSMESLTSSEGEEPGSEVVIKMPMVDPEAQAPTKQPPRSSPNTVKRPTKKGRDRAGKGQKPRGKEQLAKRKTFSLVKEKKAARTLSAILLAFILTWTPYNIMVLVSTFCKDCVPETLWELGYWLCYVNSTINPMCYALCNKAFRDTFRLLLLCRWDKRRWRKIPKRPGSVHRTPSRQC
CHO-K1 Ca antag: counter-screen for M1 antagonists: effect in parental CHO-K1 cells; ATP-induced calcium, Fluo-8 fluorescence; inhibition, % at 3 µM; 360,000 compounds, 0.6% hits; AID 602250;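 active = inhibition above a per-plate cutoff, the plate's mean sample inhibition plus 3 SD, cut at about 24% in these data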;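 also: 0% = DMSO plus EC80 ATP and 100% = DMSO alone without ATP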
CHO-K1 Ca ag: counter-screen for M1 agonists: effect in parental CHO-K1 cells; Fluo-8 calcium fluorescence; scaled to maximal ATP response, vehicle zero; activation, % at 3 µM; 360,000 compounds, 0.48% hits; in the data active = activation above about 15%;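 also: untransfected CHO-K1 host cells lacking M1 receptor as counterscreen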
M1 PAM parental: nonselective calcium activators in parental CHO-K1 cells, primary screen, counter-screen for M1 PAM project, cell-based, Fluo-8 calcium fluorescence, full deck, 1536-well | ATP EC20; 0% at ATP EC20, 100% at ATP max | activation, % at 3 µM | 360,000 compounds, 0.02% hits | AID 602247, 2012;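 active = activation above the run cutoff, the mean activation of all test compounds plus 3 SD, cut at about 40% in these data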;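 also: peak over basal fluorescence ratio in a 140 s read after ATP addition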
M1 antag: human M1 muscarinic receptor antagonists, primary screen, CHO-K1 cells, Fluo-8 calcium fluorescence, 1536-well. CHO-K1 hM1, ACh EC80 antagonist. inhibition, % at 3 µM. 360,000 compounds, 1.3% hits. AID 588852, 2011;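 active = percent inhibition above its own plate's cutoff, namely the mean of that plate's compound wells plus 3 SD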;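 also: peak over basal fluorescence ratio during 140 s after agonist addition; 0% = ACh EC80 plus DMSO and 100% = DMSO alone without agonist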
CHRM1 PAM: human M1 muscarinic receptor positive allosteric modulators, primary screen, CHO-K1 cells, Fluo-8 calcium fluorescence, 1536-well | CHO-K1 hM1, ACh EC20; 0% = ACh EC20, 100% = maximal ACh | activation, % at 3 µM | 360,000 compounds, 0.088% hits | AID 588819, 2011; in the data active = activation above about 19%, passing the limit was not always enough
* marks the source's active call; other numbers are inactive results; nt = no result shown. Shown are actives, neighbours in structure and some others; about 2.4% of the full set was active somewhere.

SMILES	M1 ag	CHO-K1 Ca antag	CHO-K1 Ca ag	M1 PAM parental	M1 antag	CHRM1 PAM
C[C@H](CO)N1C[C@H](C)[C@@H](CN(C)S(=O)(=O)c2cccs2)Oc2ccc(NC(=O)Cn3cnnn3)cc2C1=O	-10	-9	0	14	26*	-22
COC(=O)c1ccc(NC(=O)CCC(=O)c2ccc(F)cc2)cc1	-3	-10	4	8	-6	0
CN(C)CC/C=C1/c2ccccc2Sc2ccc(Cl)cc21	-4	-3	1	8	99*	-25
CCNC(=O)c1ccc(C23CC4CC(CC(C4)C2)C3)o1	-3	-2	15*	9	-10	8
Cc1ccc2c(=O)n3c(nc2c1)C(Cc1ccc(O)cc1)NC(=O)c1cc2ccccc2cc1-3 (configuration not stated)	2	-9	4	21	2	-4
COc1ccc(/C=N/NC(=O)CNC(=O)c2ccncc2)cc1OC	-4	3	0	12	-8	8
O=C(CN1C(=O)NC(c2ccccc2)(c2ccccc2)C1=O)N1CCOCC1	-1	0	0	3	-9	8
O=C(Cc1c(F)cccc1Cl)OCN1C(=O)c2ccccc2C1=O	-6	-11	2	7	0	1
Cc1cccc(S(=O)(=O)C(C#N)c2nc3ccccc3nc2N2CCCC2)c1 (configuration not stated)	-2	27*	0	-9	19	-5
COc1ccc(OCC(=O)NNC(=S)NC(=O)c2ccc(Br)o2)cc1	-3	11	-1	16	7	-3
O=C(CSc1nnc(CNC(=O)c2ccccc2F)o1)NC1CCCCC1	-3	-3	0	-9	-11	7
Cc1c(NC(=O)Nc2ccccc2)c(=O)n(-c2ccccc2)n1C	-4	-9	0	6	15	-6
COc1cc(/C=C/C(=O)OCC(=O)Nc2ccc([N+](=O)[O-])cc2)ccc1O	25*	-14	19*	12	5	-6
O=C1C=C(NCCOC23CC4CC(CC(C4)C2)C3)C2(CCCCC2)O1	-2	-15	1	11	-4	3
Fc1c(F)c(F)c(CSc2nc3ccccc3[nH]2)c(F)c1F	-3	-7	1	10	5	-3
CCOc1ccccc1NC(=O)CN1CCCCCC1	-10	-31	0	-10	26*	-15
CCC1(c2ccc(F)cc2)NC(=O)N(CC(=O)N2CCc3ccccc32)C1=O (configuration not stated)	24*	17	6	-16	9	-7
Cc1ccnc(NC(=O)CCCc2c[nH]c3ccccc23)c1	-2	-7	2	11	-22	15
CN(C)CCOCCOc1ccccc1-c1ccccc1	-8	-14	1	28	18	-12
Cc1nn(C)c(C)c1N1C(=O)c2cccc3c(Br)ccc(c23)C1=O	-1	2	3	0	6	-1
Cc1ccc2c(c1)NC(=O)C(CC(=O)NCCCN1CCCCC1C)O2 (configuration not stated)	-14	2	-1	14	-9	-2
N#Cc1ccccc1Sc1ccccc1C(=O)NCC(c1ccco1)N1CCCCC1 (configuration not stated)	-8	-20	0	-6	30*	-22
COc1ccc(CCN(/C=C2\Sc3ccccc3C2=O)C(C)=O)cc1OC	0	-2	0	-17	-20	20
CNc1ccc(C(O)(C(F)(F)F)C(F)(F)F)cc1C(O)(C(F)(F)F)C(F)(F)F	-6	35*	0	-8	6	4
COc1ccc(CCNC(=O)C2CCC(=O)N(CCc3ccc(OC)cc3)C2)cc1 (configuration not stated)	-2	5	1	-11	21	-6
SMILES	M1 ag	CHO-K1 Ca antag	CHO-K1 Ca ag	M1 PAM parental	M1 antag	CHRM1 PAM
CCOc1cc2c(cc1/C=C(/C#N)c1ccc(C(=O)O)cc1)OCO2	-5	7	18*	4	-9	5
COc1ccccc1/C=C/C(=O)NC(=S)NCC1CCCO1 (configuration not stated)	-3	2	5	4	35*	-12
Cc1ccc(NC(=O)CN(C)C(=O)COc2ccc(Br)cc2)cc1	-7	-6	0	7	-11	0
Cc1ccc(C)c(NC(=O)CN(C)C(=O)CN2C(=O)C3CCCCC3C2=O)c1 (configuration not stated)	-1	4	1	4	-4	5
O=C(O)C(SC(C(=O)O)c1ccccc1)c1ccccc1 (configuration not stated)	0	-12	1	20	-14	5
COc1ccc(C(=O)CSc2nnc(Cn3cnc4ccccc43)o2)cc1	-1	4	8	9	32*	-10
COc1ccc(OC)c(C(=O)COC(=O)COc2ccccc2F)c1	-4	22	-1	-6	17	-6
CC(=O)c1ccc(OCC(=O)OCC(=O)Nc2sccc2C(N)=O)cc1	2	9	17*	-10	35*	-10
COc1ccccc1C(CNC(=O)COc1ccccc1C)N1CCCC1 (configuration not stated)	-8	3	0	-7	59*	-27
CCN(CC(=O)Nc1c(F)cccc1F)C(=O)c1nc2nc(C)cc(C)n2n1	-3	-2	1	9	0	1
CCOC(=O)c1c(C)[nH]c(C(=O)COC(=O)COc2ccc(OC)cc2)c1C	3	-2	16*	17	-6	7
CS(=O)(=O)NCCOc1ccc(S(=O)(=O)NCCOc2ccccc2)cc1	-6	32*	0	-19	5	-10
CCOC(=O)C(C#N)=CN1CCNc2ccccc21	-1	-8	0	10	-8	1
CCCCN1/C(=C/c2ccc3ccccc3[n+]2CC)Sc2ccccc21	26*	22	19*	7	44*	-19
O=C(CSc1n[nH]c(=O)n1C1CC1)c1ccc(F)cc1	-2	5	1	2	-14	10
